From PubChem BioAssay
In the library only some 2.9% were active in any assay of this set; here they are far more common.
p53 reactivator = restores transcriptional activity of mutant p53; H1299 p53-A138V BP100-luciferase reporter, luminescence, 24 h; 0.063% of 320,000 active; Potency, µM (top dose mostly 92.2 µM), without a hit: at the top dose activity change, positive = activation, actives largely listed as activators; further: potency means the concentration at half of the fitted maximal effect; % of control where 0% means no effect; nearly all actives have a fitted effect of over 45% in size
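p53-null H1299 cells stably carrying temperature-sensitive p53-A138V and a BP100-luciferase reporter were pinned with compounds (4-point, 1:5 series) and held 24 hrs at 37 deg C. Luminescence was read 10 min after detection reagent.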
GLP-1R agonist = agonists of human GLP-1 receptor; P43220; HEK293 GLP-1R CRE-luciferase, luminescence, 4-6 h; cells express a hypersensitive GLP-1R form; Potency, µM (highest dose often 45.6 µM), inactives show at the top dose activation, hits mostly activators; 0.007% of 380,000 active; further: potency means the concentration at half of the fitted maximal effect; % of control where 0% means no effect
Target sequence (P43220 whole entry, looked up): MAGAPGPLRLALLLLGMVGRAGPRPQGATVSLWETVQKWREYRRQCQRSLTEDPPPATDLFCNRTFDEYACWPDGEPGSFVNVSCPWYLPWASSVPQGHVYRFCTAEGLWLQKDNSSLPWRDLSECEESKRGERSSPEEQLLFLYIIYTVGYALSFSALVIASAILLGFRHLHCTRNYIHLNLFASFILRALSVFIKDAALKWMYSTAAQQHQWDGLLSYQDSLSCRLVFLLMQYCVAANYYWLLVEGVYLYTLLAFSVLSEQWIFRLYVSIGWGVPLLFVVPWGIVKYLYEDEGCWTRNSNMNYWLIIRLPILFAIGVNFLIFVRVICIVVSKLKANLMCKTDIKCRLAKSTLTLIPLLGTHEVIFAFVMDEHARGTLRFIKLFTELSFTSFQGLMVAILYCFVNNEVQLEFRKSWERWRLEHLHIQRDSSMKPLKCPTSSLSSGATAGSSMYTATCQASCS
HEK293 tox = cytotoxic in the GLP-1 receptor inverse agonist counter-screen. HEK293 cAMP-luciferase reporter cells, luminescence, 24 h. Potency, µM (top dose mostly 38.3 µM), without a hit: at the top dose activity change, negative = inhibition, hits mostly inhibitors. 0.13% of 410,000 active. AID 624418;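 further: loss of luciferase light is scored as toxicity; potency means the concentration at half of the fitted maximal effect; on the % scale 0 is the no-effect control and ±100 the full control effect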
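1536-well qHTS counterscreen of the MLSMR; 200 cells/uL, 12 h pre-incubation, 23 nL cpd, 24 h at 37 deg C 5% CO2, luciferase detection reagent, 12 min RT, luminescence. Inhibition = undesired.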
LDHA inh = blocks human lactate dehydrogenase A; purified LDHA, NADH/diaphorase-resazurin fluorescence; hits give low values; P00338; activity change, % (values are at about 110 or 230 µM); 0.15% of 480,000 active; in the data active means activity change below about -30%; inconclusive means mostly about -25% to -30%;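 further: plate controls were DMSO wells for no effect and wells without enzyme for full effect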
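LDH5 2 nM; NADH 0.06 mM, pyruvate 0.2 mM; 200 mM Tris pH 7.4, EDTA, Tween-20; 5 min RT. Detection: diaphorase 0.133 mg/mL + resazurin 37 µM, fluorescence ex540/em590 at 0 and 20 min; normalized to enzyme-free and DMSO wells.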
GLP-1R inv ag = GLP-1 receptor (human) inverse agonism | HEK293 GLP-1R CRE-luciferase, luminescence, 24 h; GLP-1R form is constitutively active | Potency, µM (doses to about 38.3 µM), for inactives: top-dose activity change, negative = inhibition, hits mostly inhibitors | 1.6% of 410,000 active | AID 624417; further: potency means the concentration at half of the fitted maximal effect; on the % scale 0 is the no-effect control and ±100 the full control effect; nearly all actives have a fitted effect of over 55% in size
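Cells are plated, allowed 12 hours at 37 deg C, then treated with compounds for 24 hr before luciferase detection reagent is added and luminescence is read after 12 min at room temperature. The HEK293 line carries constitutively active GLP-1R with a cAMP-responsive reporter.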
ClpP mod = qHTS Assay for Activators of ClpP; purified B. subtilis ClpP, FRET peptide cleavage, 20 min; 1.9% of 340,000 active; ATP-dependent Clp protease proteolytic subunit (Bacillus subtilis (strain 168)), P80244; AID 651965, 2013; Potency, µM (titrated, usually from 57.5 µM), without a hit: at the top dose activity change, negative = active; active means well fitted falling curve with a large enough effect; inconclusive means small, poorly fitted or top-dose-only effect; inactive means no such curve, though single readings can be large or run the other way; further: potency means the concentration at half of the fitted maximal effect; the source files actives as falling curves though it sought activators and does not explain the sign; nearly all actives have a fitted effect of over 65% in size
Target sequence (P80244 whole entry, looked up): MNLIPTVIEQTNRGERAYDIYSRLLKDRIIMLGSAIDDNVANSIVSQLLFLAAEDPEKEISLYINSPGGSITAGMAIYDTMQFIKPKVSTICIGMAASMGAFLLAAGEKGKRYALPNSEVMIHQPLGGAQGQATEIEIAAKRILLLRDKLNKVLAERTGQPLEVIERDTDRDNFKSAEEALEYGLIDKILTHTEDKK
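Purified B. subtilis ClpP, 10 microg/mL final in Tris/HCl pH8 with KCl, BSA, glycerol and Tween-20, cleaved an Abz/nitrotyrosine-quenched decapeptide. Fluorescence (ex 320, em 430) was read at 0 and 20 min at room temperature. Delta was normalized to 5.8 microM ADEP and DMSO/no-enzyme controls.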
An asterisk follows results filed as active. Unless noted, the call rests on the fitted dose curve; in most records, active means well fitted curve in the direction sought with a large enough effect; inconclusive means small, poorly fitted or top-dose-only effect, or another doubt; inactive means no such curve, though single readings can be large; an effect the other way counts as inactive or inconclusive.

N#Cc1c(N2CCCCC2)nc(N2CCCCC2)c2c1CCN(Cc1ccccc1)C2 was read as p53 reactivator 14%, GLP-1R agonist 5%, HEK293 tox 21%, LDHA inh 0, GLP-1R inv ag 0% and ClpP mod 11µM*.
For Cc1ccc(C)c(N2CCN(CCCNC(=O)c3cnn(-c4ccccc4)c3C3CCN(C(=O)OC(C)(C)C)CC3)CC2)c1 the results were HEK293 tox inconclusive, LDHA inh 4, GLP-1R inv ag inconclusive and ClpP mod -1%.
Cc1cccc(C2C=C(c3ccc(C)c(C)c3)Nc3nnnn32)c1 (configuration not stated) was read as HEK293 tox 85%, LDHA inh 2, GLP-1R inv ag -26% and ClpP mod -15%.
For CCCNC(=S)N1CCC(Cc2ccccc2)CC1 the results were p53 reactivator 0%, GLP-1R agonist 3%, HEK293 tox inconclusive, LDHA inh -3, GLP-1R inv ag 7.1µM* and ClpP mod -1%.
For CC(C)[C@H](NS(=O)(=O)c1ccc2c(c1)OCCO2)C(=O)OCC(=O)Nc1ccccc1 the results were p53 reactivator inconclusive, GLP-1R agonist -1%, HEK293 tox -3%, LDHA inh 2, GLP-1R inv ag -7% and ClpP mod 14%.
`CCn1c(=O)c(=O)[nH]c2cc(C(=O)N3CCC(C(=O)N4CCCCCC4)CC3)ccc21` gave LDHA inh 9.
For C/C(=N\NC(=O)COc1cccc(C)c1)c1ccc2ccccc2c1O the results were p53 reactivator -2%, GLP-1R agonist 0%, HEK293 tox 1%, LDHA inh 4, GLP-1R inv ag 1.1µM* and ClpP mod 0%.
Screening Cc1ccc(C(=O)NCC2CC3c4ccccc4C2c2ccccc23)cc1 (configuration not stated) returned LDHA inh -2.
O=C(N/N=C/c1sc(=O)n(Cc2ccc(Br)cc2)c1Cl)c1ccco1 was read as p53 reactivator -3%, GLP-1R agonist 0%, HEK293 tox inconclusive, LDHA inh -46* and GLP-1R inv ag inconclusive.
Screening COC(=O)c1ccc(Cl)c(NC(=O)Cc2ccccc2[N+](=O)[O-])c1 returned p53 reactivator -18%, GLP-1R agonist -4%, HEK293 tox -25%, LDHA inh -6, GLP-1R inv ag -2% and ClpP mod 4%.
For Cc1ccc2c(c1C)NC(=O)CC2c1cc2c(cc1Br)OCO2 (configuration not stated) the results were LDHA inh -16.
`COCCN(Cc1ccccc1)C(=S)Nc1ccc(OC(F)F)cc1` gave p53 reactivator -10%, GLP-1R agonist 1%, HEK293 tox -4%, LDHA inh -1 and GLP-1R inv ag inconclusive.
For C/C(=N/NC(=O)c1ccc(C(C)(C)C)cc1)c1ccccn1 the results were GLP-1R agonist inconclusive, HEK293 tox inconclusive, LDHA inh -4, GLP-1R inv ag 2.5µM* and ClpP mod -3%.
Screening COc1ccc(CN2CCN(Cc3c[nH]c4ccccc34)CC2)cc1 returned p53 reactivator -7%, GLP-1R agonist 4%, HEK293 tox -5%, LDHA inh -34* and GLP-1R inv ag inconclusive.
`CC(C)=CCC[C@H](C)C[C@@H]1Cc2[nH][nH]c(=O)c2[C@H](c2ccc(Cl)cc2)O1` gave GLP-1R agonist 6%, HEK293 tox 1%, LDHA inh -1, GLP-1R inv ag inconclusive and ClpP mod -1%.
CCCCCCCCCCS(=O)(=O)Nc1cc(Br)c2cccnc2c1 was read as LDHA inh 20.
For Cc1ccc(NC(=O)c2cnc3cc(C)ccn3c2=O)c(C)c1 the results were HEK293 tox -9%, LDHA inh 0, GLP-1R inv ag 13% and ClpP mod -2%.
Cc1ccccc1Cc1c(C)nc2nc(SCC(=O)NCc3ccco3)nn2c1C was read as p53 reactivator inconclusive, GLP-1R agonist 0%, HEK293 tox -21%, LDHA inh -7, GLP-1R inv ag inconclusive and ClpP mod 0%.
Screening Cc1ccc(-c2nc(CS(=O)(=O)CC(=O)Nc3cc(C)ccc3C)c(C)o2)cc1 returned HEK293 tox 6%, LDHA inh -10, GLP-1R inv ag 12% and ClpP mod -29%.
For Cc1c(CC(=O)NCC(=O)O)c(=O)oc2cc3occ(-c4ccccc4)c3cc12 the results were p53 reactivator 3%, GLP-1R agonist -1%, HEK293 tox 3%, LDHA inh -85*, GLP-1R inv ag 5% and ClpP mod -2%.
Screening CCOC(=O)c1[nH]c2cc3c(cc2c1NC(=O)CN1CCCC1)OCO3 returned p53 reactivator -3%, GLP-1R agonist -3%, HEK293 tox 2%, LDHA inh -5, GLP-1R inv ag -2% and ClpP mod 1%.
`COc1ccc(C)cc1S(=O)(=O)Nc1ccc(F)c(Cl)c1` gave p53 reactivator -3%, GLP-1R agonist -3%, HEK293 tox -8%, LDHA inh -2, GLP-1R inv ag 10µM* and ClpP mod 0%.
`CC1=C/C(=N\N=C2\NC(=O)C(CC(=O)Nc3ccccc3F)S2)CC(C)(C)C1` (configuration not stated) gave p53 reactivator -5%, GLP-1R agonist 4%, HEK293 tox 11µM*, LDHA inh -4 and GLP-1R inv ag inconclusive.
C=CCN1C(=O)NC(c2ccc(OC)cc2)(C(F)(F)F)S/C1=C(\C#N)c1nnc(N2CCOCC2)n1-c1ccccc1 (configuration not stated) was read as p53 reactivator -1%, GLP-1R agonist 2%, HEK293 tox 10µM*, LDHA inh -3, GLP-1R inv ag inconclusive and ClpP mod 1%.
Screening O=C(NCCc1c[nH]c2ccccc12)c1cccc(S(=O)(=O)Nc2ccccc2Cl)c1 returned p53 reactivator -1%, GLP-1R agonist -9%, HEK293 tox -4%, LDHA inh 1, GLP-1R inv ag inconclusive and ClpP mod 1%.
